Consider 65 compounds from PubChem BioAssay AID431 (Sanford-Burnham Center for Chemical Genomics, 2006).

SMILES strings stand for the structures. Screen size: about 63,000 compounds; about 1,100 (1.7%) were called active. This excerpt belongs to a sample that is enriched for actives. Measured potencies and affinities stand elsewhere. Unmarked numbers belong to inactive results.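 The calls were made as follows: active = compounds whose percent cytotoxicity in the single-dose primary screen, scaled between solvent and toxic-drug controls, exceeds 50; inactive = the rest.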

The test is described as follows: cytotoxicity in KRAS-transformed pancreatic duct cells, primary screen, cell-based, fluorescence, HTS (AID 431).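 Also: 0% = DMSO solvent wells and 100% = doxorubicin-treated wells.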 The note with it: HPDE-C7K KRASV12 cells, Alamar Blue viability, 48 h; at 10 µM; hits give high values. (In general: Resazurin is reduced to fluorescent resorufin, in cell work by metabolically active cells.)
In the case of `COC(=O)C1=C(C)N(c2cccc(Cl)c2)C(=O)C1`, the cytotoxicity is -6.2%.

For `COCc1[nH]nc2c1C(c1ccc(F)cc1F)C(C#N)=C(N)O2` (stereo not given), the cytotoxicity is -13.5%.

On to `C=CCN1C(=O)C2C(C(=O)NC)C3C=CC2(O3)C1C(=O)NCc1ccc(OC)cc1` (stereo not given), for which the cytotoxicity was 4.1%.

Consider `COC(=O)c1ccc(-n2nnnc2SCC(=O)N2CCCCC2)cc1`, for which the cytotoxicity is -30.4%.

Regarding `CCC1CCCCN1c1nc(-c2cccc(OC)c2O)nc2ccccc12` (stereo not given), the cytotoxicity was 8.3%.

In the case of `CC(=O)Nc1ccc(S(=O)(=O)N2CCC(c3nc4ccccc4[nH]3)CC2)cc1`, the cytotoxicity was 10.6%.

Regarding `O=C1c2ccccc2C(=O)N1CCN1CCOCC1`, the cytotoxicity was -1.3%.

`NC(=O)CSc1nc2ccccc2n1-c1ccccc1`: the cytotoxicity is 8.7%.

`COc1ccccc1OCc1nnc(SCC(=O)Nc2ccc(C)cc2)n1C`: the cytotoxicity was -9.9%.

Take `Cc1cc(-c2ccco2)n2c(nc3ccccc32)c1C#N`: the cytotoxicity was 18.2%.

In the case of `Cc1ccccc1S(=O)(=O)Cc1ccc(C(=O)N2CCN(c3ccc(F)cc3)CC2)o1`, the cytotoxicity is 3.3%.

`COCCSc1ccccc1C(=O)Nc1nnc(C)s1`: the cytotoxicity is -9%.

As to `CCOC(=O)Cc1nnc2c(Nc3ccc(C)cc3)nc3nonc3n12`, the cytotoxicity is -14%.

For `O=C(Nc1ccc2c(c1)OCO2)c1cc2n(n1)C(C(F)(F)F)CC(c1ccccc1)N2` (stereo not given), the cytotoxicity is 72.7% (active).

`CC(=O)C1=C(C)NC(SCC(=O)c2cc(Cl)ccc2Cl)=C(C#N)C1c1ccco1` (stereo not given): the cytotoxicity was 60.7% (active).

With `COc1ccc(-c2cc(C(F)F)n3ncc(C(=O)NCCCN4CCCC4=O)c3n2)cc1`, the cytotoxicity is -8.7%.

Regarding `CC1Cc2cc(C3(O)C(=O)c4ccccc4C3=O)ccc2N1` (stereo not given), the cytotoxicity was -0.9%.

As to `COc1ccccc1N1CCN(CC(=O)Nc2c(C)n[nH]c2C)CC1`, the cytotoxicity was 0.8%.

`C=CCn1c(O)c(C2=c3ccccc3=NC2=O)sc1=Nc1ccc(O)cc1`: the cytotoxicity is 117% (active).

`Cc1ccc(Nc2nc(N)nc(CN3CCN(C)CC3)n2)cc1C`: the cytotoxicity was -27.5%.

Consider `[O-][n+]1onc2c1CCc1nnc(-c3ccccc3)cc1-2`, for which the cytotoxicity was 8.2%.

Consider `COc1ccc2c(c1)OC(O)(C(F)(F)F)CC2=O` (stereo not given), for which the cytotoxicity was -1.5%.

As for `Cc1[nH]c(=S)[nH]c(=O)c1Cc1ccccc1`, the cytotoxicity was -7.5%.

Take `Fc1ccc(-c2nnc(SCc3ncc(-c4ccccc4)o3)n2CC2CCCO2)cc1` (stereo not given): the cytotoxicity is -17.5%.

In the case of `CC(=O)Nc1ccc(C(=O)CSc2nnc(Cn3nnc4ccccc43)n2C)cc1`, the cytotoxicity was 3.6%.

For `CC1CC(C)CN(Cc2nc(N)nc(Nc3ccc4ccccc4c3)n2)C1` (stereo not given), the cytotoxicity is 58.4% (active).

As to `COc1ccc2nc(NC(=O)C3CCN(S(=O)(=O)c4cnc[nH]4)CC3)sc2c1`, the cytotoxicity is 14.5%.

Take `CCS(=O)(=O)N1CCCC(C(=O)NCc2ccccc2Cl)C1` (stereo not given): the cytotoxicity was 14.1%.

`CSc1nc2sc3c(c2c2nnnn12)CCC3`: the cytotoxicity was 6.6%.

Take `COC(=O)C(C)NS(=O)(=O)c1ccc(NC(C)=O)cc1` (stereo not given): the cytotoxicity was -26.3%.

For `CNCCCC1c2ccccc2C=Cc2ccccc21`, the cytotoxicity is 10.4%.

Consider `O=C(NCc1ccco1)c1cc(-c2ccncc2)nc2ccccc12`, for which the cytotoxicity is -8.1%.

Consider `COc1ccccc1NC(=O)N(Cc1ccco1)Cc1cc2cc(C)cc(C)c2[nH]c1=O`, for which the cytotoxicity was 74.7% (active).

As to `COc1ccccc1C(=O)N1CCN(c2cccc(Cl)c2)CC1`, the cytotoxicity was 31.3%.

`CCOC(=O)C1CCCN(c2nc3ccccc3nc2C(C#N)C(=O)OCC)C1` (stereo not given): the cytotoxicity is 12.9%.

On to `CC(C)Cn1c(CN2CCN(c3ccccc3F)CC2)nc2c1c(=O)[nH]c(=O)n2C`, for which the cytotoxicity was -9.3%.

On to `CCn1c(=NC(=O)CSC(C)=O)sc2cc(F)ccc21`, for which the cytotoxicity was -9.8%.

`CC(=O)Nc1cccc(NC(=O)c2ccco2)c1`: the cytotoxicity is -14%.

As for `c1ccc2c(c1)oc1c(NCCN3CCOCC3)ncnc12`, the cytotoxicity is -2.7%.

Consider `O=C(CSC1=NCCS1)NC1CCCCC1`, for which the cytotoxicity is 3.6%.

With `Cc1cc2c(cc(C(=O)OCC(=O)NCc3cccs3)n2C(C)C)o1`, the cytotoxicity was 59.5% (active).

For the compound `Cc1ccc2c(c1)CC1(CN2C)C(=O)OC2(CCCCC2)OC1=O`, the cytotoxicity is -4.6%.

In the case of `CCCCNc1ncnc2c1cnn2-c1ccc(Cl)cc1`, the cytotoxicity was 28.5%.

As to `COC(=O)c1ccc(-c2nc3ccccc3o2)cc1`, the cytotoxicity is -20.7%.

As to `COC(=O)c1ccc(Oc2cc(C)nc(-n3nc(C)cc3C)n2)cc1`, the cytotoxicity is 32.6%.

Take `CCc1nc(NCC2CCCO2)c(C#N)c2c1COC(C)(C)C2` (stereo not given): the cytotoxicity is -3%.

As to `N#C/C(=C\c1ccc(O)c(O)c1)C(=O)NCCCc1ccccc1`, the cytotoxicity is 54.7% (active).

Take `O=S(=O)(NCc1ccccc1)c1cccc2nonc12`: the cytotoxicity is 4.4%.

For the compound `CCOC(=O)C(CCSC)NC(=O)CN` (stereo not given), the cytotoxicity is -9.8%.

For the compound `O=C(c1c(Cl)nc2sccn12)N(C(=O)c1c(Cl)nc2sccn12)c1ccc(Cl)cn1`, the cytotoxicity is 16%.

As to `Cc1cccc(C2CC(c3ccccc3)Nc3ncnn32)c1` (stereo not given), the cytotoxicity is 0%.

As to `C=CCOc1nc2c(c(=O)n(C)c(=O)n2C)n1Cc1ccc(Cl)cc1`, the cytotoxicity was 64.6% (active).

`CCCc1[nH]nc2c1C(c1ccncc1)C(C#N)=C(N)O2` (stereo not given): the cytotoxicity was -1.2%.

For the compound `O=C(NCc1ccc2c(c1)OCO2)c1nnc(Cc2ccc(Cl)cc2)o1`, the cytotoxicity is 1.6%.

Turning to `O=C(Nc1nc2c(s1)C(=O)CCC2)c1ccccc1`, the cytotoxicity was -6.7%.

As to `Nc1nc(Cl)nc2c1ncn2[C@@H]1O[C@H](CO)[C@@H](O)[C@H]1O`, the cytotoxicity was 2.5%.

For the compound `COc1ccc(-c2oc3ncnc(NCCCN4CCOCC4)c3c2-c2ccc(OC)cc2)cc1`, the cytotoxicity is 107% (active).

On to `O=c1c2c3nc4ccccc4nc3n(/N=C/c3ccco3)c2ncn1CCC1=CCCCC1`, for which the cytotoxicity was 30%.

With `O=C(OCCN(C1=NS(=O)(=O)c2ccccc21)c1ccc(Cl)cc1)c1ccco1`, the cytotoxicity was -16.8%.

With `CCN1CCN(C(=O)C2CCN(Cc3nc(-c4cccc(Cl)c4)oc3C)CC2)CC1`, the cytotoxicity is 1.9%.

On to `CCOC(=O)c1[nH]c2ccc(C)cc2c1N=CN(CC)CC`, for which the cytotoxicity is 4.8%.

`C=CCn1c(SCC(=O)NCc2ccco2)nc2sc3c(c2c1=O)CCCCC3`: the cytotoxicity was 6%.

Turning to `COc1ccccc1-n1cnc2cc(NCc3ccco3)ccc21`, the cytotoxicity was 66.4% (active).

`COC(=O)c1ccc(Oc2cc(C)nc(SC)n2)cc1`: the cytotoxicity was 53.4% (active).

As for `COc1ccc(NC(=O)c2ccc(-n3nc(C)c[n+]3[O-])cc2)cc1`, the cytotoxicity is -7.1%.
